Source: PubChem (National Center for Advancing Translational Sciences (NCATS))
JMJD2A Tudor = qHTS Assay for Inhibitors of JMJD2A-Tudor Domain; actives 4.4% (n = 390,000); Potency, µM (series often up to 114 µM), without a hit: at the top dose activity change, negative = inhibition, hits mostly inhibitors; AID 504339, 2011; AlphaScreen JMJD2A-Tudor / H3K4me3 peptide binding; also: potency is read from the fitted curve at half-maximal effect; % is scaled to controls: 0 for no effect and ±100 for the full control effect; nearly all actives have a fitted effect of over 50% in size
Six1-Eya2 inh = qHTS Assay for Inhibitors of the Six1/Eya2 Interaction. activity change, % (concentration not given with the values). AlphaScreen GST-Six1/His-Eya2 binding, biochemical; stronger effect = lower value. Homeobox protein SIX1 (Homo sapiens) + Protein phosphatase EYA2 (Homo sapiens), …. actives 0.56% (n = 360,000); in the data active = activity change below about -65%; inconclusive = mostly about -30% to -63%; also: % is scaled to controls: 0 for no effect and ±100 for the full control effect
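AlphaScreen luminescence read after one hour at 37 °C in darkness. Pin-transferred compounds met GST-Six1 and His-Eya2 protein (5X stock 250 nM/500 nM) plus glutathione donor and Ni-chelate acceptor beads (5X, 50 ug/mL).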
BAZ2B block = qHTS Assay for Inhibitors of BAZ2B | AlphaScreen BAZ2B-H3K14Ac peptide displacement | Bromodomain adjacent to zinc finger domain protein 2B (Homo sapiens), Q9UIF8 | actives 4.4% (n = 360,000) | Potency, µM (titrated, usually from 114 µM), inactives show top-dose activity change, negative = inhibition, actives largely listed as inhibitors; also: potency is read from the fitted curve at half-maximal effect; % is scaled to controls: 0 for no effect and ±100 for the full control effect; nearly all actives have a fitted effect of over 60% in size
Target sequence (Q9UIF8 whole entry, looked up, the tested form may be a part): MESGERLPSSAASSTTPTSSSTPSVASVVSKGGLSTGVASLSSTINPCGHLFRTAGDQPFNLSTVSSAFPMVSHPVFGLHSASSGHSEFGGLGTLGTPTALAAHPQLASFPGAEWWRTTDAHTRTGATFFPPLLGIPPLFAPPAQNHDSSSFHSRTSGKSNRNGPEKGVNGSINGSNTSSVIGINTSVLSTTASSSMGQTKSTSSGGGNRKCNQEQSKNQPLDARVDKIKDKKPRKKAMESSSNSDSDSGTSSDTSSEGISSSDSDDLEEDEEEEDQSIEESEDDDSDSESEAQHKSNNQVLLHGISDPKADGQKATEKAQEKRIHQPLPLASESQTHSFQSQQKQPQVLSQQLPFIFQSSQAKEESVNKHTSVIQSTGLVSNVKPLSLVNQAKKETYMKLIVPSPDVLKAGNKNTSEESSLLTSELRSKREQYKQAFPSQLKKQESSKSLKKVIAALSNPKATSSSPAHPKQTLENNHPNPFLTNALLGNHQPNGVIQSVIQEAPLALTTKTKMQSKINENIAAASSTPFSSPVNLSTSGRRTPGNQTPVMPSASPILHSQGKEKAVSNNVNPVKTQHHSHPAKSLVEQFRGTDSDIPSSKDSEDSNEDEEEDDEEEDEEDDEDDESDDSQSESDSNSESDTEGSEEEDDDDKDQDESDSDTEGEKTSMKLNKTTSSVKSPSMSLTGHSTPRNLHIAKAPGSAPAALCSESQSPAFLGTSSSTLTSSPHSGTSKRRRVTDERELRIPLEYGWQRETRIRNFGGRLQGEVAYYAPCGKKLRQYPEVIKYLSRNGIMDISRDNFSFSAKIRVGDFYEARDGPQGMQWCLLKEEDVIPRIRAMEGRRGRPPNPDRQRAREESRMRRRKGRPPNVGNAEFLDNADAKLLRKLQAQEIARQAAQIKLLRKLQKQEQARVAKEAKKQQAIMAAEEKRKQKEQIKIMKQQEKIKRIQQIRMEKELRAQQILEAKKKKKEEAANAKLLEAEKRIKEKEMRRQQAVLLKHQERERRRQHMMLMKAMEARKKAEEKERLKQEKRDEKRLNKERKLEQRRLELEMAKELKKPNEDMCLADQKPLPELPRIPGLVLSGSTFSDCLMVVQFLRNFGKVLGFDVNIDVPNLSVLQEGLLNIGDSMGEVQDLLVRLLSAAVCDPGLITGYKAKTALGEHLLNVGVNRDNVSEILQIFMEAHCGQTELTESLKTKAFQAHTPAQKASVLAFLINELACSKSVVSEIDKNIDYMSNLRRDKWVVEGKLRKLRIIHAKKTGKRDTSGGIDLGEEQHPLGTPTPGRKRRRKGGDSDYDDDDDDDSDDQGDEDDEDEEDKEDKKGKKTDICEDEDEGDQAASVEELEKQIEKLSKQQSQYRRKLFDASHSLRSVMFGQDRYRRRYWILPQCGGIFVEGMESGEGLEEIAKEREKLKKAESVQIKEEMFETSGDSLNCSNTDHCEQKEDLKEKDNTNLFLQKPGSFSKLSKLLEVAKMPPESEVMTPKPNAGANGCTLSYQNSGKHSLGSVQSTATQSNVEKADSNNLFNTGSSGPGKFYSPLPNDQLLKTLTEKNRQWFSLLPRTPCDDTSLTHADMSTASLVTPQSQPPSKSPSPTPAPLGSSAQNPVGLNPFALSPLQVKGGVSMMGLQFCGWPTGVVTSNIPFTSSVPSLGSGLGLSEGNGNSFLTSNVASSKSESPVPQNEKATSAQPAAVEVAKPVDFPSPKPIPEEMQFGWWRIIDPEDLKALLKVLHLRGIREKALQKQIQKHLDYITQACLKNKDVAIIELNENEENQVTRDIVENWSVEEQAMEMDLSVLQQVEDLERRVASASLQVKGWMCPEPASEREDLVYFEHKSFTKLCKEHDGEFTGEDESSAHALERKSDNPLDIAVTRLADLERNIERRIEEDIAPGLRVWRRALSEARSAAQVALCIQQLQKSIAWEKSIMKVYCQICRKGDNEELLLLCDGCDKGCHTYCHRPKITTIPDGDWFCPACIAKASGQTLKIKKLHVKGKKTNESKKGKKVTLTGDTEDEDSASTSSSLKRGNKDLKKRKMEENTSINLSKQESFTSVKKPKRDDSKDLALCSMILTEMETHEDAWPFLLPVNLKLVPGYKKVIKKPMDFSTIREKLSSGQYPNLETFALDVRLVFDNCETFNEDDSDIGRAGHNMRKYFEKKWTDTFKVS
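Complex of BAZ2B and biotin-H3K14Ac (50 nM apiece) forms over 30 min at RT, then faces library compounds up to 110 uM for another 30 min; AlphaScreen beads added, 20 min dark incubation, luminescence read.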
CtBP-E1A blk = qHTS Assay for Inhibitors of the CtBP/E1A Interaction; activity change, % (test concentration not listed); CtBP / adenovirus E1A interaction (AlphaScreen); actives 0.49% (n = 340,000); AlphaScreen GST-E1A/His-CtBP binding, 1536-well; stronger effect = lower value; in the data active = activity change below about -65%; inconclusive = mostly about -30% to -63%; also: % is scaled to controls: 0 for no effect and ±100 for the full control effect
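Homogeneous bead-based format: GST-tagged E1A captured on glutathione donor beads, His-tagged CtBP on nickel acceptor beads; compounds precede bead addition by 2 h at 37 °C.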
HP1b chromo inh = HTS for Inhibitors of HP1-beta Chromodomain Interactions with Methylated Histone Tails; Potency, µM (highest dose often 114 µM), inactives show at the highest dose activity change, negative = inhibition, usual class: inhibitors; Chromobox protein homolog 1 (Homo sapiens), P83916; AlphaScreen HP1-beta / biotin-H3K9me3 peptide binding; actives 0.56% (n = 390,000); also: potency is read from the fitted curve at half-maximal effect; nearly all actives have a fitted effect of over 70% in size
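HP1-beta protein (50 nM final) preincubated 30 min at room temperature with biotinylated H3(1-18)K9me3 peptide (50 nM) in PBS pH 7.4, 0.01% Tween-20, then compound added for 30 min. AlphaScreen streptavidin donor/nickel chelate acceptor beads (10 ug/mL final), 30 min dark, luminescence read.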
TDP1 block = qHTS Assay for Inhibitors of Tyrosyl-DNA Phosphodiesterase (TDP1). recombinant TDP1, AlphaScreen DNA substrate cleavage. Potency, µM (highest dose often 130 µM), for the others: at the highest dose activity change, negative = inhibition, usual class: inhibitors. actives 0.28% (n = 350,000); also: potency is read from the fitted curve at half-maximal effect; % is scaled to controls: 0 for no effect and ±100 for the full control effect; nearly all actives have a fitted effect of over 40% in size
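Tdp1 1 nM final; 15 min RT w/ cpd; substrate 15 nM, 5 min; beads 10 ug/ml, 10 min; AlphaScreen read. Neg ctrl: no enzyme.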
* = called active by the depositor; u = inconclusive; x = no result given; [ ] = dose if it differs, or a comment. Hits are enriched below; roughly 5.3% of the tested compounds scored in any of these assays. Unless noted, calls follow the shape of the dose curve; as a rule, active = well fitted inhibition curve with a large enough effect; inconclusive = small, poorly fitted or top-dose-only effect; inactive = no such curve, though single readings can be large or run the other way.

SMILES | JMJD2A Tudor | Six1-Eya2 inh | BAZ2B block | CtBP-E1A blk | HP1b chromo inh | TDP1 block
Cc1ccc(-c2nc3c(c(=O)[nH]c(=O)n3Cc3ccccc3)n2C)o1 | u | -15 | u | x | -11% | 40µM*
O=C(CNS(=O)(=O)c1c(Cl)cccc1Cl)OCC(=O)c1ccc[nH]1 | -27% | -4 | 79µM* | x | 16% | -3%
O=C(O)c1ccc(Cl)c(S(=O)(=O)Nc2ccc(S(=O)(=O)N3CCCC3)cc2)c1 | -16% | 0 | x | x | 25% | 2%
Cc1cc(C)cc(NC(=O)c2sc3nc(-c4ccccc4)cn3c2C)c1 | -18% | x | -14% | x | 22%[57 µM] | 4%
CCc1cccc(CC)c1NC(=O)CN1CCc2cc(OC)c(OC)cc2C1 | x | x | 50µM* | x | x | x
COc1ccc(C(=O)NCc2ccccn2)cc1 | -25% | 0 | 6% | 4 | 32% | 5%
CCOc1ncccc1C(=O)OCC(=O)c1cc(C)n(Cc2ccco2)c1C | u | -19 | 50µM* | -16 | -3% | -2%
CCOC(=O)CSC1=Nc2ccccc2C2=NC(CCC(=O)NCc3ccccc3)C(=O)N12 (stereo not drawn) | -11% | x | 1% | x | 21% | -4%
COc1ccc(-n2c(-c3ccc(F)cc3)cn3c4c(=O)n(C)c(=O)n(C)c4nc23)cc1 | -4% | x | -15% | x | 27% | 2%
CCN(CC)CCn1c(NCc2cccc(OC)c2)nc2ccccc21 | -24% | 1 | -22% | -2 | 16% | 3%
CCOC(=O)N1CCN(Cc2nc3cc([N+](=O)[O-])ccc3n2C(C)C)CC1 | -12% | x | -29% | x | 31% | -2%
O=C(Nc1ccc(CN2CCOCC2)cc1)c1ccc(-c2cc(Cl)ccc2Cl)o1 | -11% | -16 | -36% | -4 | 11% | 7%
N[C@H](C(=O)O)c1ccc(O)c(C(=O)O)c1 | x | x | x | x | x | 14%[56.1 µM]
CCCC(=O)NC(c1ccc2c(c1)OCO2)c1cc(Cl)c2cccnc2c1O (stereo not drawn) | -13% | -77* | 5% | -78* | 36% | 11%
Nc1c(C(=O)N2CCCCC2)sc2nc3c(cc12)CCCC3 | -10% | -2 | 1% | -1 | 54% | 1%
O=C(CSc1ncn[nH]1)c1ccccc1 | 25µM* | 3 | u | 4 | -70% | -2%
Nc1nc(C(=O)N2CCOCC2)nn1S(=O)(=O)c1ccccc1 | 20µM* | 2 | 50µM* | 1 | 20% | 3%
COc1cccc(-c2nc(N3CCN(C)CC3)c3ccccc3n2)c1O | u | u | u | u | -5% | -1%
CCn1nc([N+](=O)[O-])c(C(C#N)c2nc3ccccc3n2C)c(Cl)c1=O (stereo not drawn) | u | u | 40µM* | 0 | u | 11%
CCOC(=O)c1ccccc1NC(=O)N1CCCn2nc(C)cc21 | -25% | x | -15%[57.1 µM] | x | 4% | 5%
COc1ccccc1Cn1c(=S)[nH]c2cc(C(=O)NCCCN3CCOCC3)ccc2c1=O | -23% | 0 | -36% | -1 | 39% | 3%
COC(=O)CCC(=O)OC1(C)C(=O)C2=CN(c3ccc(OC)cc3)C(c3ccc(OC)cc3)=CC2=C(Br)C1=O (stereo not drawn) | 40µM* | -22 | x | -18 | u | 9%[12.3 µM]
CCCCC(=Nc1ccc(N)cc1)C1=C(O)C(C(=O)OC)C(C)(C)CC1=O (stereo not drawn) | u | -22 | 56µM* | u | -15% | 2%
Fc1ccc(CN2CCCCCCC2)c(F)c1 | 3.2µM* | 0 | 50µM* | 11 | u | 2%
CCOC(=O)/C(=C/C=C1\Sc2ccccc2N1CC)C(C)=O | -33% | -11 | -32% | u | 7% | 6%
